Assay results from PubChem BioAssay AID1159580 (chemical genetic matrix, 2015).
Among all 5,500 compounds or so, about 2,000 (36%) were called active. Roughly 18% stayed inconclusive and do not appear here. The list shows a part of the results. Values without a mark were called inactive. Rule as the data show it: active = normalized growth mostly below about 0.91 (no sharp cut-off); inconclusive = no clear call, values can overlap the other calls; inactive = mostly above about 0.92.

Test: chemical genetic growth profiling, strain panel (AID 1159580);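 also: tested at 20 µM; growth read once vehicle control cultures reached saturation at 30 °C; 1 = growth at the plate median or of vehicle wells; lower values mean less growth of the strain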
Settings: growth OD

`ClC1=C(Cl)C2(Cl)C3C(Cl)C=CC3C1(Cl)C2(Cl)Cl` (configuration not stated) showed a normalized growth (S. cerevisiae deletion strains, locus YJR075W, strain HOC1, active compounds read low) of 1, a normalized growth (S. cerevisiae deletion strains, locus YKL009W, strain mrt4, active compounds read low) of 0.957 and a normalized growth (S. cerevisiae deletion strains, locus YKL068W, active compounds read low) of 1. It also gave a normalized growth (S. cerevisiae deletion strains, locus YKL085W, strain MDH1 (second series), active compounds read low) of 0.996, a normalized growth (S. cerevisiae deletion strains, locus YKL085W, strain MDH1, active compounds read low) of 0.996 and a normalized growth (S. cerevisiae deletion strains, locus YKL160W, strain elf1, active compounds read low) of 0.993. For the same molecule, the normalized growth (S. cerevisiae deletion strains, locus YKL190W, strain CNB1, active compounds read low) was 0.989, the normalized growth (S. cerevisiae deletion strains, locus YKR001C, strain vps1, active compounds read low) was 0.965 and the normalized growth (S. cerevisiae deletion strains, locus YKR026C, strain gcn3, active compounds read low) was 1.01. The normalized growth (S. cerevisiae deletion strains, locus YKR091W, strain srl3, active compounds read low) was 1.01, the normalized growth (S. cerevisiae deletion strains, locus YLL001W, strain dnm1, active compounds read low) was 1 and the normalized growth (S. cerevisiae deletion strains, locus YLL026W, active compounds read low) was 1.01. For the same molecule, the normalized growth (S. cerevisiae deletion strains, locus YLL041C, strain sdh2, active compounds read low) was 1.01, the normalized growth (S. cerevisiae deletion strains, locus YLR027C, strain aat2, active compounds read low) was 0.97 and the normalized growth (S. cerevisiae deletion strains, locus YLR039C, strain RIC1, active compounds read low) was 1. For the same molecule, the normalized growth (S. cerevisiae deletion strains, locus YLR058C, strain SHM2, active compounds read low) was 0.986, the normalized growth (S. cerevisiae deletion strains, locus YLR102C, strain apc9, active compounds read low) was 0.981 and the normalized growth (S. cerevisiae deletion strains, locus YLR113W, strain HOG1, active compounds read low) was 0.938. For the same molecule, the normalized growth (S. cerevisiae deletion strains, locus YLR221C, strain rsa3, active compounds read low) was 0.971, the normalized growth (S. cerevisiae deletion strains, locus YLR258W, strain gsy2, active compounds read low) was 0.988 and the normalized growth (S. cerevisiae deletion strains, locus YLR262C, strain YPT6 (second series), active compounds read low) was 0.933. For the same molecule, the normalized growth (S. cerevisiae deletion strains, locus YLR262C, strain YPT6, active compounds read low) was 1.01, the normalized growth (S. cerevisiae deletion strains, locus YLR268W, strain sec22, active compounds read low) was 0.985 and the normalized growth (S. cerevisiae deletion strains, locus YLR320W, strain mms22, active compounds read low) was 0.965. The normalized growth (S. cerevisiae deletion strains, locus YLR330W, strain CHS5, active compounds read low) was 0.998, the normalized growth (S. cerevisiae deletion strains, locus YLR342W, strain FKS1 (second series), active compounds read low) was 0.948 and the normalized growth (S. cerevisiae deletion strains, locus YLR342W, strain FKS1, active compounds read low) was 1.01. For the same molecule, the normalized growth (S. cerevisiae deletion strains, locus YLR357W, strain rsc2, active compounds read low) was 1, the normalized growth (S. cerevisiae deletion strains, locus YLR370C, strain arc18, active compounds read low) was 0.999 and the normalized growth (S. cerevisiae deletion strains, locus YLR371W, strain rom2, active compounds read low) was 0.973. The normalized growth (S. cerevisiae deletion strains, locus YLR384C, strain iki3, active compounds read low) was 1.01, the normalized growth (S. cerevisiae deletion strains, locus YLR418C, strain cdc73, active compounds read low) was 0.977 and the normalized growth (S. cerevisiae deletion strains, locus YML016C, strain PPZ1, active compounds read low) was 0.992. It also gave a normalized growth (S. cerevisiae deletion strains, locus YML032C, strain rad52, active compounds read low) of 0.968, a normalized growth (S. cerevisiae deletion strains, locus YML120C, strain ndi1, active compounds read low) of 1 and a normalized growth (S. cerevisiae deletion strains, locus YML124C, strain tub3, active compounds read low) of 0.978. It also gave a normalized growth (S. cerevisiae deletion strains, locus YMR058W, strain fet3, active compounds read low) of 0.998, a normalized growth (S. cerevisiae deletion strains, locus YMR078C, strain ctf18, active compounds read low) of 0.959 and a normalized growth (S. cerevisiae deletion strains, locus YMR125W, strain sto1, active compounds read low) of 1.01. It also gave a normalized growth (S. cerevisiae deletion strains, locus YMR129W, active compounds read low) of 1.01, a normalized growth (S. cerevisiae deletion strains, locus YMR205C, strain PFK2, active compounds read low) of 0.947 and a normalized growth (S. cerevisiae deletion strains, locus YMR223W, strain ubp8, active compounds read low) of 0.95. It also gave a normalized growth (S. cerevisiae deletion strains, locus YMR231W, strain pep5, active compounds read low) of 0.987, a normalized growth (S. cerevisiae deletion strains, locus YMR263W, strain SAP30, active compounds read low) of 0.999 and a normalized growth (S. cerevisiae deletion strains, locus YMR307W, strain GAS1, active compounds read low) of 1.06. The normalized growth (S. cerevisiae deletion strains, locus YNL067W, strain RPL9B, active compounds read low) was 1, the normalized growth (S. cerevisiae deletion strains, locus YNL071W, strain lat1, active compounds read low) was 1.02 and the normalized growth (S. cerevisiae deletion strains, locus YNL128W, strain TEP1, active compounds read low) was 0.987. It also gave a normalized growth (S. cerevisiae deletion strains, locus YNL153C, strain GIM3, active compounds read low) of 0.989, a normalized growth (S. cerevisiae deletion strains, locus YNL183C, strain NPR1, active compounds read low) of 0.962 and a normalized growth (S. cerevisiae deletion strains, locus YNL209W, strain ssb2, active compounds read low) of 0.997. The normalized growth (S. cerevisiae deletion strains, locus YNL233W, strain BNI4, active compounds read low) was 0.978, the normalized growth (S. cerevisiae deletion strains, locus YNL248C, strain rpa49, active compounds read low) was 0.996 and the normalized growth (S. cerevisiae deletion strains, locus YNL250W, strain rad50, active compounds read low) was 0.99. For the same molecule, the normalized growth (S. cerevisiae deletion strains, locus YNL271C, strain bni1, active compounds read low) was 0.984, the normalized growth (S. cerevisiae deletion strains, locus YNL298W, strain CLA4, active compounds read low) was 0.977 and the normalized growth (S. cerevisiae deletion strains, locus YNL307C, strain MCK1, active compounds read low) was 0.885 (active). The normalized growth (S. cerevisiae deletion strains, locus YNL322C, strain KRE1 (second series), active compounds read low) was 0.982, the normalized growth (S. cerevisiae deletion strains, locus YNL322C, strain KRE1, active compounds read low) was 1 and the normalized growth (S. cerevisiae deletion strains, locus YNR049C, strain mso1, active compounds read low) was 1. It also gave a normalized growth (S. cerevisiae deletion strains, locus YNR052C, strain pop2, active compounds read low) of 0.964, a normalized growth (S. cerevisiae deletion strains, locus YOL006C, strain TOP1, active compounds read low) of 0.97 and a normalized growth (S. cerevisiae deletion strains, locus YOL012C, strain htz1) of 0.908. It also gave a normalized growth (S. cerevisiae deletion strains, locus YOL147C, strain pex11, active compounds read low) of 0.989, a normalized growth (S. cerevisiae deletion strains, locus YOR001W, strain rrp6, active compounds read low) of 1.01 and a normalized growth (S. cerevisiae deletion strains, locus YOR061W, strain CKA2, active compounds read low) of 0.993. For the same molecule, the normalized growth (S. cerevisiae deletion strains, locus YOR069W, strain VPS5, active compounds read low) was 0.982, the normalized growth (S. cerevisiae deletion strains, locus YOR070C, strain gyp1, active compounds read low) was 1.01 and the normalized growth (S. cerevisiae deletion strains, locus YOR080W, strain dia2, active compounds read low) was 0.995. For the same molecule, the normalized growth (S. cerevisiae deletion strains, locus YOR083W, strain WHI5, active compounds read low) was 0.974, the normalized growth (S. cerevisiae deletion strains, locus YOR106W, strain vam3, active compounds read low) was 0.942 and the normalized growth (S. cerevisiae deletion strains, locus YOR136W, strain idh2, active compounds read low) was 0.963. It also gave a normalized growth (S. cerevisiae deletion strains, locus YOR144C, strain elg1, active compounds read low) of 0.977, a normalized growth (S. cerevisiae deletion strains, locus YOR184W, strain ser1, active compounds read low) of 0.886 and a normalized growth (S. cerevisiae deletion strains, locus YOR231W, strain MKK1, active compounds read low) of 1.02. It also gave a normalized growth (S. cerevisiae deletion strains, locus YOR265W, strain rbl2, active compounds read low) of 1.01, a normalized growth (S. cerevisiae deletion strains, locus YOR270C, strain vph1, active compounds read low) of 0.82 and a normalized growth (S. cerevisiae deletion strains, locus YOR290C, strain snf2, active compounds read low) of 0.939. For the same molecule, the normalized growth (S. cerevisiae deletion strains, locus YOR316C, strain cot1, active compounds read low) was 0.985, the normalized growth (S. cerevisiae deletion strains, locus YPL051W, strain arl3, active compounds read low) was 0.996 and the normalized growth (S. cerevisiae deletion strains, locus YPL055C, strain LGE1, active compounds read low) was 1. It also gave a normalized growth (S. cerevisiae deletion strains, locus YPL078C, strain atp4, active compounds read low) of 1, a normalized growth (S. cerevisiae deletion strains, locus YPL106C, strain sse1, active compounds read low) of 0.963 and a normalized growth (S. cerevisiae deletion strains, locus YPL240C, strain hsp82, active compounds read low) of 0.999. The normalized growth (S. cerevisiae deletion strains, locus YPL241C, strain CIN2, active compounds read low) was 0.993, the normalized growth (S. cerevisiae deletion strains, locus YPL256C, strain CLN2, active compounds read low) was 1.02 and the normalized growth (S. cerevisiae deletion strains, locus YPR119W, strain clb2, active compounds read low) was 0.987. The normalized growth (S. cerevisiae deletion strains, locus YPR141C, strain kar3, active compounds read low) was 0.982, the normalized growth (S. cerevisiae deletion strains, locus YPR163C, strain tif3, active compounds read low) was 0.981 and the normalized growth (S. cerevisiae deletion strains, locus YPR167C, strain met16, active compounds read low) was 0.976. It also gave a normalized growth (S. cerevisiae deletion strains, strain wtn01, active compounds read low) of 0.97 and a normalized growth (S. cerevisiae strains, strain wild type, active compounds read low) of 1.
